Laboratory results as given in paper PMC10726135, “HNF4α isoforms regulate the circadian balance between carbohydrate and lipid metabolism in the liver”.
Over roughly 18,000 sequences, “log2 normalized intensity” has its median near 0.36; the highest 2% begin near 7.3. The sample holds the highest values, similar sequences and a random draw of the others, so the mix is not that of the screen.

Biological target: T1, HNF4alpha8 (COS-7 nuclear extract) (Homo sapiens, UniProt P41235-5 1-452)
T1 sequence: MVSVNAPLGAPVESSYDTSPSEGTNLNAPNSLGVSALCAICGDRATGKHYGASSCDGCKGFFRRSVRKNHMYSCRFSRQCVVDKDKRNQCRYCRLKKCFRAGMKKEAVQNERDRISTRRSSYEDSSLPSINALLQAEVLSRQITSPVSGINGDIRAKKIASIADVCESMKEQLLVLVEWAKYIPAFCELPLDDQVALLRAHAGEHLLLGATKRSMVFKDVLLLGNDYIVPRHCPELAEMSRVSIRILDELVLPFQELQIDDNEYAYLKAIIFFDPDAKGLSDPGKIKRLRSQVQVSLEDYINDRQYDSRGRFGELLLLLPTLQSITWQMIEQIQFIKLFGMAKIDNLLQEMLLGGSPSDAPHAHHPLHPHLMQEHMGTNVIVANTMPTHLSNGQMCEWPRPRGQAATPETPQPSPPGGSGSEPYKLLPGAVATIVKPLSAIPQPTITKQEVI
Experiment: protein-binding microarray; COS-7 nuclear extract on double-stranded Agilent 4x180k PBM; binding buffer, salt, pH and temperature not given in the material; high values mean tight binding
Settings: chain copies: 2; label: 3' end of strand 1 on the slide; dsDNA, one strand shown
In short: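 A human HNF4α isoform was expressed in COS-7 cells by transient CaPO4 transfection, and nuclear extracts were prepared. These were applied to a custom Agilent SurePrint G3 4x180k array carrying ~44,000 test sequences in quadruplicate as double-stranded ~60-nt oligonucleotides, and an Agilent G2565CA scanner imaged bound HNF4α at 2-µm resolution. The background-corrected, normalized gProcessedSignal from Agilent software was used as the binding signal.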

First: CCAATTATTGCGAGTTTAGGAGGGTTCCTGGCCTAGGGAGATTAGAGTATCGGTCGA
Second: GATCCACGGAGAATGTAGACCTTTACCACCGCCTAGGGAGATTAGAGTATCGGTCGA
The binding signal of the first is lower: -0.0269 log2 normalized intensity for the first, 2.35 log2 normalized intensity for the second.

First: ATCCCCCACACCGAGATAGTAGAGATAGTGGCCTAGGGAGATTAGAGTATCGGTCGA
Second: TCAAAGTCCAAATAGCGCTAACTCTATATCGCCTAGGGAGATTAGAGTATCGGTCGA
The binding signal of the first is higher: 2.5 log2 normalized intensity for the first, 0.779 log2 normalized intensity for the second.

Compared with “TGGCACTGAAGAATGTCTAAATCTGAAGGAGCCTAGGGAGATTAGAGTATCGGTCGA”, “GTGTTGACCTCTGGACCTCATCTTCCTCCCGCCTAGGGAGATTAGAGTATCGGTCGA” is higher in binding signal: -0.983 log2 normalized intensity for the first, 5.2 log2 normalized intensity for the second.

Compared with “TCTTTCAAGATAACAAGGCAAACTTTATCAGCCTAGGGAGATTAGAGTATCGGTCGA”, “ATGTGTTTGCATGACTCATAAAGAACAGTTGCCTAGGGAGATTAGAGTATCGGTCGA” is higher in binding signal: -0.554 log2 normalized intensity for the first, 0.739 log2 normalized intensity for the second.

Compared with “ATTTTGGACTTTGTGCAAATGGAAAATTGTGCCTAGGGAGATTAGAGTATCGGTCGA”, “AGGGGTTACTAGTGAGTTGGACTTTGGACCGCCTAGGGAGATTAGAGTATCGGTCGA” is higher in binding signal: 3.52 log2 normalized intensity for the first, 11.6 log2 normalized intensity for the second.

Compared with “CCTGATGACAACTGAATGTGACCTTTTGGAGCCTAGGGAGATTAGAGTATCGGTCGA”, “TGACAACTGAATGTGACCTTTTGGACCACAGCCTAGGGAGATTAGAGTATCGGTCGA” is higher in binding signal: 6.26 log2 normalized intensity for the first, 7.4 log2 normalized intensity for the second.

Compared with “GACCTGTCTTCCTGGTGACCTTTGTTTGGTGCCTAGGGAGATTAGAGTATCGGTCGA”, “ACTGAATGTGACCTTTTGGACCACAGAGTGGCCTAGGGAGATTAGAGTATCGGTCGA” is higher in binding signal: 5.66 log2 normalized intensity for the first, 5.97 log2 normalized intensity for the second.

Going from “TTACCGGTGTGACTTTGGTTGGATTTCTTGGCCTAGGGAGATTAGAGTATCGGTCGA” to “AACGGTTCAAAGGACAGACTTTGGACCTGGGCCTAGGGAGATTAGAGTATCGGTCGA”, the binding signal rises from 1.56 log2 normalized intensity to 7.98 log2 normalized intensity.

First: GGGGACCTTTGGCCTTTACCTGTTACTTATGCCTAGGGAGATTAGAGTATCGGTCGA
Second: GTAGAGACCTGTCTTCCTGGTGACCTTTGTGCCTAGGGAGATTAGAGTATCGGTCGA
The binding signal of the first is lower: 4.06 log2 normalized intensity for the first, 7.95 log2 normalized intensity for the second.

First: GTCAAGTAGAGACCTGTCTTCCTGGTGACCGCCTAGGGAGATTAGAGTATCGGTCGA
Second: TTCAAAGGACAGACTTTGGACCTGGCCCTCGCCTAGGGAGATTAGAGTATCGGTCGA
The binding signal of the first is lower: 2.25 log2 normalized intensity for the first, 6.56 log2 normalized intensity for the second.

First: GATACAACGGTTCAAAGGACAGACTTTGGAGCCTAGGGAGATTAGAGTATCGGTCGA
Second: GACCTCATGTAGTCACATACCTATGCAAACGCCTAGGGAGATTAGAGTATCGGTCGA
The binding signal of the first is higher: 4.08 log2 normalized intensity for the first, 1.02 log2 normalized intensity for the second.

Compared with “CAGCATCTTCACCGTAAAGCCACCCCTTTCGCCTAGGGAGATTAGAGTATCGGTCGA”, “AGCGATCATGGGTGACCCGTTAAGAATGAGGCCTAGGGAGATTAGAGTATCGGTCGA” is lower in binding signal: 2.59 log2 normalized intensity for the first, 1.24 log2 normalized intensity for the second.

Going from “CTTAGAATCGAATTGTGAAACTCAGAATCAGCCTAGGGAGATTAGAGTATCGGTCGA” to “TCACCTACTGACCTTTCTCCCTTTTCACAGGCCTAGGGAGATTAGAGTATCGGTCGA”, the binding signal rises from -0.796 log2 normalized intensity to 3.5 log2 normalized intensity.

Going from “AAGATCTGTGAAAGAAAAGTACTTTAGTGTGCCTAGGGAGATTAGAGTATCGGTCGA” to “CAACAGGTGTTAAAATAACGACCTTTGGGCGCCTAGGGAGATTAGAGTATCGGTCGA”, the binding signal rises from 0.992 log2 normalized intensity to 6.57 log2 normalized intensity.

Compared with “AATATCTCAGCACATGGCAGTGTACACTAGGCCTAGGGAGATTAGAGTATCGGTCGA”, “GAGAGAAAAAATCAGAGAGCAAAGGTGATCGCCTAGGGAGATTAGAGTATCGGTCGA” is higher in binding signal: 0.805 log2 normalized intensity for the first, 2.63 log2 normalized intensity for the second.

First: ATTCCCCGACTCCTGGGTGTGAGATAAGGCGCCTAGGGAGATTAGAGTATCGGTCGA
Second: AGACTGGTTTGCACAGGTTACACAGTATGTGCCTAGGGAGATTAGAGTATCGGTCGA
The binding signal of the first is higher: 0.0557 log2 normalized intensity for the first, -0.754 log2 normalized intensity for the second.

Compared with “AAGGTCACTAATTGGAAGCTCTTTCCCTCCGCCTAGGGAGATTAGAGTATCGGTCGA”, “ACACACAATAAGGACTTTGGACCGTCTTGTGCCTAGGGAGATTAGAGTATCGGTCGA” is higher in binding signal: 0.732 log2 normalized intensity for the first, 8.19 log2 normalized intensity for the second.

Compared with “GTTAAGTGAGTGGACTTTGGTCCTGGTCAGGCCTAGGGAGATTAGAGTATCGGTCGA”, “CTCATTCCTATTCGGTGCTGACCTTTGTTCGCCTAGGGAGATTAGAGTATCGGTCGA” is higher in binding signal: 7.53 log2 normalized intensity for the first, 8.62 log2 normalized intensity for the second.

Going from “TTTGGACCTGGCCTGCGGGGTCAGGCCGTGGCCTAGGGAGATTAGAGTATCGGTCGA” to “CAATAAGGACTTTGGACCGTCTTGTGGATCGCCTAGGGAGATTAGAGTATCGGTCGA”, the binding signal rises from 2.71 log2 normalized intensity to 6.72 log2 normalized intensity.

Compared with “AGGACTTTGGACCGTCTTGTGGATCCTTGGGCCTAGGGAGATTAGAGTATCGGTCGA”, “GTGAGTGGACTTTGGTCCTGGTCAGACTTGGCCTAGGGAGATTAGAGTATCGGTCGA” is higher in binding signal: 5.27 log2 normalized intensity for the first, 6.78 log2 normalized intensity for the second.

Compared with “GAGCACTCATTCCTATTCGGTGCTGACCTTGCCTAGGGAGATTAGAGTATCGGTCGA”, “TCCTATTCGGTGCTGACCTTTGTTCACATTGCCTAGGGAGATTAGAGTATCGGTCGA” is higher in binding signal: 3.97 log2 normalized intensity for the first, 6.64 log2 normalized intensity for the second.
